Screening results: PubChem, National Center for Advancing Translational Sciences (NCATS)
An excerpt weighted towards active compounds, which were near 15% of everything screened.
Pf growth 96h = Primary qHTS for delayed death inhibitors of the malarial parasite plastid, 96 hour incubation; P. falciparum luciferase reporter growth, 96 h; Potency, µM (top dose mostly 28.7 µM), actives largely listed as inhibitors; actives 6.9% (n = 320,000); AID 504834, 2011
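P. falciparum expressing integrated firefly luciferase, in erythrocytes at 2% hematocrit, 0.05% parasitemia, incubated with compounds 96 h at 37 C, 5% CO2. Growth inhibition read as loss of luminescence; two-generation exposure targets delayed-death apicoplast inhibitors.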
Sm TGR block = qHTS Assay for the Inhibitors of Schistosoma Mansoni Peroxiredoxins | Schistosoma mansoni thioredoxin glutathione reductase (TGR), Q962Y6 | purified TGR, DTNB reduction, TNB absorbance 405 nm | Potency, µM (series often up to 114 µM), hits mostly inhibitors | actives 3% (n = 360,000) | AID 485364, 2010; further: nearly all actives have a fitted effect of over 60% in size
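First, TGR (20 nM dispensed) and NADPH were mixed with compound. Second, a 15 min room-temperature incubation followed. Third, further NADPH and then DTNB were added to start the reaction. Finally, TNB absorbance was monitored kinetically.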
Pf growth 48h = Primary qHTS for delayed death inhibitors of the malarial parasite plastid, 48 hour incubation | P. falciparum luciferase growth in erythrocytes, 48 h | Potency, µM (top dose mostly 28.7 µM), usual class: inhibitors | actives 5.9% (n = 310,000) | AID 504832, 2011
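Parasite viability was followed by luminescence of a genomically integrated firefly luciferase. Cultures held 0.1% parasitemia at 2% hematocrit (final), incubated under 5% CO2 at 37 C.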
SARS PLP yeast = qHTS of Yeast-based Assay for SARS-CoV PLP; S. cerevisiae expressing SARS-CoV PLpro, growth rescue; Potency, µM (series often up to 32.9 µM), usual class: activators; actives 0.19% (n = 330,000); AID 485353, 2010; calls by dose curve; further: nearly all actives have a fitted effect of over 55% in size
HCV inh = qHTS Assay for Inhibitors of Hepatitis C Virus (HCV); actives 3.4% (n = 340,000); Potency, µM (doses to about 41.8 µM), hits mostly inhibitors; Huh7.5.1 HCVcc-Cre infection, luciferase reporter, 44 h
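Whole-lifecycle infectious HCVcc-Cre system; cells 1,000/well, compound then virus (~0.5 moi) added 4 h after plating, 44 h culture. Luciferase read 15 sec following 15 min substrate incubation, room temp.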
HCMV inh = qHTS Assay for inhibitors of the human cytomegalovirus (HCMV); HFF cells, HCMV-luciferase reporter, 72 h; active compounds read low; activity change, negative = inhibition, % at 57.5 µM; actives 4.5% (n = 410,000); in the data active means activity change below about -60%; inconclusive means no clear call, values can overlap the other calls; inactive means above about -39%
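After 16 h attachment at 37C, HFF cells received test compound and HCMV-luciferase (1 PFU/cell); reporter luminescence read 72 h later, data normalized against buffer-only and known inhibitor Salinomycin.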
Each line names hits and unclear results; the compound was inactive in the other large screens. Unless noted, the call rests on the fitted dose curve; in most records, active means well fitted curve in the direction sought with a large enough effect; inconclusive means small, poorly fitted or top-dose-only effect, or another doubt; inactive means no such curve, though single readings can be large; an effect the other way counts as inactive or inconclusive.

Cc1cc(S(=O)(=O)Nc2ccc(C(=O)NCc3cccnc3)cc2)ccc1F	none
COc1ccccc1N(CC(O)COc1c(C)cc(C)cc1C)S(=O)(=O)c1ccccc1 (configuration not stated)	Pf growth 96h 13µM, Pf growth 48h 12µM, HCV inh inconclusive
O=C(CSc1nnc(CNC(=O)c2c(F)cccc2F)o1)NCc1ccc(F)cc1	Sm TGR block 28µM
CCc1cccc(Nc2c([N+](=O)[O-])cc(C(=O)N3CC(=O)Nc4ccccc43)cc2[N+](=O)[O-])c1	Pf growth 96h inconclusive, Pf growth 48h inconclusive, HCV inh 14µM
COc1cc(OC)c(-c2nnc3n(CCc4ccccc4)c(=O)c4ccccc4n23)cc1OC	Pf growth 96h inconclusive, Pf growth 48h inconclusive
C=C1[C@@H](C)[C@H]2[C@H](Cc3ccccc3)NC(=O)[C@]23OC(=O)/C=C/[C@H](O)CCC[C@@H](C)C/C=C/[C@H]3[C@@H]1O	Sm TGR block inconclusive (no result: Pf growth 96h, Pf growth 48h)
COc1cc(NC(=O)c2cccs2)c(OC)cc1NC(=O)c1cccs1	none (no result: Pf growth 96h, Sm TGR block, Pf growth 48h, SARS PLP yeast, HCMV inh)
O=C(OCc1cn([C@@H]2C[C@H](c3ccc(Cl)cc3)N(C(=O)C3CCCCC3)C[C@H]2O)nn1)c1ccccc1	none (no result: Pf growth 96h, Sm TGR block, Pf growth 48h, SARS PLP yeast, HCV inh)
Clc1cccc(-c2nnc(SCc3nc4ccccc4[nH]3)n2Cc2ccco2)c1	Pf growth 48h inconclusive, HCMV inh inconclusive
COc1ccccc1S(=O)(=O)Nc1cc(C)nn1-c1ccc(C)cc1	Pf growth 96h inconclusive, Pf growth 48h 2.6µM
CC(C)CC(=O)NC(=S)Nc1ccc(N2CCCC2)c(Cl)c1	Pf growth 96h inconclusive, Pf growth 48h 3.3µM, HCMV inh -62
CCCC(c1nnnn1Cc1ccc(OC)cc1)N1CCN(c2ccccc2OC)CC1 (configuration not stated)	Pf growth 48h 10.4µM, HCV inh inconclusive (no result: Pf growth 96h)
C#CCOCCOCCOCCNc1nc(N2CCOCC2)nc(N2CCN(C(=O)[C@H](Cc3cc4ccccc4[nH]3)n3cc([C@@H](N)CC(C)C)nn3)CC2)n1	Pf growth 96h 4.1µM, Pf growth 48h 2.3µM (no result: HCMV inh)
COc1cc2c(C(=O)Nc3ccc(C)cc3Br)cn(C)c(=O)c2cc1OC	none (no result: Pf growth 96h, Pf growth 48h, SARS PLP yeast, HCV inh)
CCS(=O)(=O)N1CC(=O)N(c2ccc(C)c(C)c2)C(C)(C(=O)NC2CCCCCC2)C1 (configuration not stated)	none (no result: Pf growth 96h, Pf growth 48h, SARS PLP yeast, HCV inh)
COC(=O)c1ccc(C23CC4(C2)[C@H](CN(CC2CCCCC2)[C@@H]4c2ccccc2)C3c2ccccc2)cc1 (some centres not stated)	Pf growth 96h inconclusive, Pf growth 48h inconclusive
O=C(NC1CC1)c1cccc(NC(=O)C2CCCCC2)c1	none (no result: Pf growth 96h, Sm TGR block, Pf growth 48h, SARS PLP yeast)
CCOc1ccc(N(C)S(=O)(=O)c2ccc3c(c2)CCCN3C(C)=O)cc1	none (no result: Pf growth 96h, Pf growth 48h, SARS PLP yeast, HCV inh)
Cc1ccc(Sc2c([N+](=O)[O-])ncn2C)cc1	Sm TGR block inconclusive, Pf growth 48h inconclusive, HCV inh inconclusive
Cc1c(C#N)c2ccccc2n1CC(=O)NCC1CCCO1 (configuration not stated)	Pf growth 96h inconclusive
CCCc1cc(=O)oc2cc3occ(C)c3cc12	HCV inh 2.2µM (no result: Pf growth 96h)
O=[N+]([O-])c1ccc(NC(=S)N2CCOCC2)cc1	Pf growth 96h inconclusive
COc1cccc(CNC(=O)c2ccc(C)c(S(=O)(=O)N3CCCCC3)c2)c1	Pf growth 96h inconclusive, Pf growth 48h inconclusive, HCV inh 10µM
CCn1c(/C(C#N)=C/c2ccccc2Cl)nc2ccccc21	HCMV inh -73 (no result: Pf growth 96h, Pf growth 48h, SARS PLP yeast, HCV inh)
Cc1nc(-c2ccccc2)[nH]c(=O)c1Oc1ccc(Cl)cc1Cl	none
CC(=O)c1ccc(NC(=O)c2cc(C)nn2-c2ccccc2)cc1	none (no result: Pf growth 96h, Pf growth 48h, SARS PLP yeast, HCV inh)
CCN1CCN(c2cc(C)c3cc(NC(=O)Cc4ccc(OC)c(OC)c4)ccc3n2)CC1	Pf growth 48h inconclusive, HCV inh inconclusive
C#CCOCCOCCOCCNc1nc(N2CCN(C(=O)[C@H](Cc3cc4ccccc4[nH]3)n3cc([C@@H](N)Cc4ccc(O)cc4)nn3)CC2)nc(N2CCN(C(=O)[C@H](Cc3cc4ccccc4[nH]3)n3cc([C@@H](N)CC(C)C)nn3)CC2)n1	Pf growth 96h 10µM, Pf growth 48h 13µM (no result: HCMV inh)
CCOC(=O)N/N=C(\C)c1ccccc1OC(F)F	Pf growth 96h 9.3µM, Pf growth 48h inconclusive
COc1ccc(CCNC(=O)C2CCC(C(C)(C)C)CC2)cc1OC (configuration not stated)	Pf growth 96h inconclusive, Pf growth 48h inconclusive
CC(=O)N1c2ccccc2C(C)(c2ccccc2)CC1(C)C (configuration not stated)	Pf growth 48h 9.3µM (no result: Pf growth 96h, HCMV inh)
COc1cccc(C2CC(c3cccs3)=NN2C(=O)CSc2nc3ccccc3s2)c1OC (configuration not stated)	Pf growth 96h 7.38µM, Pf growth 48h inconclusive, HCV inh inconclusive
CCCCNS(=O)(=O)c1ccc2nc(-c3cccs3)cc(C(=O)NCC(OC)OC)c2c1	Pf growth 96h inconclusive, Pf growth 48h inconclusive (no result: HCMV inh)
CCOC(=O)C1=C(C)N(CCC(=O)O)C(=O)NC1c1ccccc1Cl (configuration not stated)	none (no result: Pf growth 96h, Sm TGR block, Pf growth 48h, SARS PLP yeast)
COc1ccccc1OC(C)C(=O)N1CC(=O)Nc2ccccc21 (configuration not stated)	HCMV inh -72
COc1ccc(-c2cc(=O)n(-c3nc4ccccc4[nH]3)[nH]2)cc1	Pf growth 48h inconclusive, HCV inh inconclusive, HCMV inh -90
COc1cc(NC(=O)C2CCCCC2)c(OC)cc1NC(=O)CN1CCCCC1	Pf growth 96h inconclusive, HCV inh inconclusive
O=C(Nc1ccc2c(c1)OCCO2)C1CCCN(S(=O)(=O)c2cccc3nsnc23)C1 (configuration not stated)	HCV inh inconclusive, HCMV inh -77 (no result: Pf growth 48h)
CC(C)(C)NC(=O)NC(=O)CSc1ccc(S(=O)(=O)N2CCCCC2)cn1	Pf growth 96h inconclusive, Pf growth 48h inconclusive
COc1ccc(NC(=O)CN(C)C(=O)C2(c3ccccc3)CCCC2)cc1	HCV inh inconclusive (no result: Pf growth 96h, Sm TGR block, Pf growth 48h)
COc1ccc(CCNC(=O)CCN2C(=O)COc3ccccc32)cc1OC	none
Cc1ccc2c(C)c(C(=O)N3CCN(C4CCS(=O)(=O)C4)CC3)oc2c1C (configuration not stated)	Pf growth 96h inconclusive
CCOc1ccc2[nH]c(=O)c(CN(Cc3cccs3)Cc3nnnn3C(C)(C)CC)cc2c1	Pf growth 48h 8.28µM, HCMV inh inconclusive
CCOc1nc(-c2ccccc2)ccc1-c1noc(COC)n1	Pf growth 96h inconclusive, Pf growth 48h inconclusive, HCV inh 10µM
Cc1nn(CCC(N)=O)c2nc(-c3cccs3)cc(C(F)(F)F)c12	Pf growth 96h inconclusive, HCV inh 10µM
CC(C)NC(=O)COc1coc(CN2CCN(c3cccc(Cl)c3)CC2)cc1=O	Pf growth 96h 11.7µM
COc1cccc(NC(=S)N2CCN(S(=O)(=O)c3ccc(F)cc3)CC2)c1	Pf growth 96h inconclusive, Pf growth 48h 1.9µM, HCMV inh -63
